Measurements as given in PubChem BioAssay (Tox21).
A number with no mark means an inactive call. Results filed as inconclusive are left out. Where a call stands in place of a potency, no number is given. Activity calls are given as the source filed them. Unless noted, the call rests on the fitted dose curve; in most records, active means well fitted curve in the direction sought with a large enough effect in the repeat runs; inconclusive means weak or mixed curves; inactive means no such curve, though single readings can be large; an effect the other way counts as inactive or inconclusive.

Columns and labels:
[1] = qHTS assay to test for compound auto fluorescence at 535 nm (green) in HEK293 cells (AID 720680)
[2] = qHTS assay to test for compound auto fluorescence at 460 nm (blue) in HEK293 cell free culture (AID 720681)
Summary of the method: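 Compounds were added to cell-free DMEM with 10% FBS and fluorescence read directly. The blue channel used 405 nm excitation and 460 nm emission, with triamterene as the reference fluorophore.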

[3] = qHTS assay to test for compound auto fluorescence at 535 nm (green) in HEK293 cell free culture (AID 720682)
Summary of the method: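 Fluorescein serves as the green reference fluorophore; each compound's intrinsic emission at 535 nm (excitation 485 nm) is reported as an equivalent amount of that dye, measured in serum-containing DMEM without cells.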

[4] = qHTS assay to test for compound auto fluorescence at 590 nm (red) in HEK293 cell free culture (AID 720683)
Summary of the method: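 Cell-free wells of DMEM with 10% FBS received compound, and intrinsic fluorescence was read at excitation/emission 540/590 nm. Values expressed as equivalence to Rose Bengal sodium.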

[5] = qHTS assay to test for compound auto fluorescence at 590 nm (red) in HepG2 cell free culture (AID 720684)
Summary of the method: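 Compound was pinned into wells holding MEM with 10% FBS and no cells, and red fluorescence was read at Ex/Em 540/590 nm. Signal is expressed as auto fluorescence equivalency relative to Rose Bengal sodium.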

[6] = qHTS assay to test for compound auto fluorescence at 460 nm (blue) in HepG2 cell free culture (AID 720685)
Summary of the method: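 Compound (23 nL) or DMSO pinned into cell-free MEM with 10% FBS; blue fluorescence read at 405/460 nm excitation/emission, expressed as auto-fluorescence equivalency to triamterene.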

[7] = qHTS assay to test for compound auto fluorescence at 535 nm (green) in HepG2 cell free culture (AID 720686)
[8] = qHTS assay to test for compound auto fluorescence at 460 nm (blue) in HepG2 cells (AID 720687)
Summary of the method: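 HepG2 cells in MEM with 10% FBS, attached overnight at 37 C, were exposed to compound or DMSO for 1 hr at 37 C, 5% CO2. Blue fluorescence was read at 405/460 nm, with triamterene as reference fluorophore.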

[9] = molecular target: Glucocorticoid receptor (Homo sapiens) (UniProt P04150); assay: qHTS assay to identify small molecule agonists of the glucocorticoid receptor (GR) signaling pathway (AID 720691; active means well fitted activation curve with a large enough effect in the signal ratio in the repeat runs, not every such curve was filed as active; the % refers to the signal ratio)
Sequence of Glucocorticoid receptor (Homo sapiens) (P04150 whole entry, looked up): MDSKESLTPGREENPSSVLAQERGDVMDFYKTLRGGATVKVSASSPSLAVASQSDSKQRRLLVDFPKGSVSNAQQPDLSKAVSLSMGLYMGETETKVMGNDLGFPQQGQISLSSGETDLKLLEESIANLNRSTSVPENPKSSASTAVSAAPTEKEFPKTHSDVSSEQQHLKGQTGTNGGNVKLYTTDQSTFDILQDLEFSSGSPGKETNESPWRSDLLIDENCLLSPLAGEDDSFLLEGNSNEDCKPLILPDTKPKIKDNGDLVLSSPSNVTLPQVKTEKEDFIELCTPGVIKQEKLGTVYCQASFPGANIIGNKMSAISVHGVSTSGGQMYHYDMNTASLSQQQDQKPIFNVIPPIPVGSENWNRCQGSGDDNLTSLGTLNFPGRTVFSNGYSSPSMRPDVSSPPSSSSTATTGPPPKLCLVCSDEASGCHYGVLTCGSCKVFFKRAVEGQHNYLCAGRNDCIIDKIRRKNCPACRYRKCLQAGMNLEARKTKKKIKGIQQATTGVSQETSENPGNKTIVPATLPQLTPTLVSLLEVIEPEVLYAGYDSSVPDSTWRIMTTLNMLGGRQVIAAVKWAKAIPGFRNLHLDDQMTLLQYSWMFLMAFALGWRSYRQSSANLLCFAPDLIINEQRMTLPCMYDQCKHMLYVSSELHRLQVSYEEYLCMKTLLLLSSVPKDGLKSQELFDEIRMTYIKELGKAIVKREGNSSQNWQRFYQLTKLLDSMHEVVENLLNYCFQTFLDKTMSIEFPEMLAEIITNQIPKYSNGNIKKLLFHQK
Summary of the method: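 Reporter read-out: fluorescence intensity following 2 h room-temperature LiveBLAzer B/G FRET substrate loading. Prior step: GR-bla HeLa cells held 4 h, then treated 18 h at 37 C.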

[10] = qHTS assay to identify small molecule antagonists of the glucocorticoid receptor (GR) signaling pathway - cell viability counter screen (AID 720693); further: nearly all actives have a fitted effect of over 55% in size
[11] = qHTS assay for identifying genotoxic compounds that show differential cytotoxicity against isogenic chicken DT40 cell lines with known DNA damage response pathways - Rev3 mutant cell line (AID 743014); further: nearly all actives have a fitted effect of over 55% in size; further: potency means the concentration at half of the fitted maximal effect
[12] = qHTS assay for identifying genotoxic compounds that show differential cytotoxicity against isogenic chicken DT40 cell lines with known DNA damage response pathways - Rad54/Ku70 mutant cell line (AID 743015); further: nearly all actives have a fitted effect of over 60% in size; further: potency means the concentration at half of the fitted maximal effect
[13] = qHTS assay to identify small molecule antagonists of the androgen receptor (AR) signaling pathway - cell viability counter screen (AID 743033; further: nearly all actives have a fitted effect of over 45% in size)
[14] = molecular target: Androgen receptor (Homo sapiens) (UniProt P10275); assay: qHTS assay to identify small molecule antagonists of the androgen receptor (AR) signaling pathway (AID 743035; active means well fitted inhibition curve with a large enough effect in the signal ratio in the repeat runs, not every such curve was filed as active; the % refers to the signal ratio)
Sequence of Androgen receptor (Homo sapiens) (P10275 whole entry, looked up): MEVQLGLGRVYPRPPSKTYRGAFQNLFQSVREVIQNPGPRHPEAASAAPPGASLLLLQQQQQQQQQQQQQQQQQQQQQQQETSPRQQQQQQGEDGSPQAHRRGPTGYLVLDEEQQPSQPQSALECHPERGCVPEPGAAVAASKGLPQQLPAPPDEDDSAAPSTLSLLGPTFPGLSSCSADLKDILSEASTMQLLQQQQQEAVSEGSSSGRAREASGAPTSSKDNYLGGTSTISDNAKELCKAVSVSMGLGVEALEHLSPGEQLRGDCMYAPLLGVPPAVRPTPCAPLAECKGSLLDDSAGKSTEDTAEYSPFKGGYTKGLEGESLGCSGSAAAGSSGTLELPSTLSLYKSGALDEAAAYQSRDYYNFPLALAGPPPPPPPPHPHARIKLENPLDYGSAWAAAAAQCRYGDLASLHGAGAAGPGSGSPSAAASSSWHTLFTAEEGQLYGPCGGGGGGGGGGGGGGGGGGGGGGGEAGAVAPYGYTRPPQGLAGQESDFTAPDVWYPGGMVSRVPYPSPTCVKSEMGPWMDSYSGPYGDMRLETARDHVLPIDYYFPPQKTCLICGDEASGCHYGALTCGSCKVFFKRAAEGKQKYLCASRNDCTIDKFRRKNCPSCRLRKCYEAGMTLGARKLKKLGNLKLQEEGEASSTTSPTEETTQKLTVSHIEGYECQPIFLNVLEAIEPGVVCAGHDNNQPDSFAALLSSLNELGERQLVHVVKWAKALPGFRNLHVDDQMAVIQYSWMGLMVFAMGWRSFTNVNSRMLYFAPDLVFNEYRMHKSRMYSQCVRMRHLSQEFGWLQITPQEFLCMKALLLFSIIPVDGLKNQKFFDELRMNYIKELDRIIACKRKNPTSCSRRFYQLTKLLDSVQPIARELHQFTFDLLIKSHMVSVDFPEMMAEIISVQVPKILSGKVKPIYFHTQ
Summary of the method: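 Using qHTS, AR-UAS-bla GripTite HEK293 cells received compound, then R1881, and were cultured 16 h at 37C/5% CO2 before a 2 h room-temperature LiveBLAzer B/G FRET substrate step and fluorescence measurement.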

[15] = molecular target: Androgen receptor (Homo sapiens) (UniProt P10275); assay: qHTS assay to identify small molecule agonists of the androgen receptor (AR) signaling pathway (AID 743036; active means well fitted activation curve with a large enough effect in the signal ratio in the repeat runs, with a control signal flat, not every such curve was filed as active; the % refers to the signal ratio)
Summary of the method: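 Fluorescence from a beta-lactamase FRET substrate served as read-out in AR-UAS-bla GripTite HEK293 cells. Cells were treated with DMSO-dissolved compounds for 16 h at 37C, then with LiveBLAzer B/G substrate for 2 h at room temperature.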

[16] = molecular target: Androgen receptor (Homo sapiens) (UniProt P10275); assay: qHTS assay to identify small molecule agonists of the androgen receptor (AR) signaling pathway using the MDA cell line (AID 743040; further: nearly all actives have a fitted effect of over 20% in size)
Summary of the method: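 MDA-kb2 breast carcinoma cells carrying MMTV-luciferase (responsive to AR and GR), plated 5 h then treated 16 h with compounds at 37C, 0% CO2. Read-out was ONE-Glo luminescence after 30 min at room temperature.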

[17] = qHTS assay to identify small molecule antagonists of the androgen receptor (AR) signaling pathway using the MDA cell line - cell viability counter screen (AID 743041; further: nearly all actives have a fitted effect of over 45% in size)
Summary of the method: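 MDA-kb2 AR-luc cells (MMTV-luciferase, AR/GR responsive) treated with compounds plus R1881 agonist for 16 h at 37C. CellTiter-Fluor added at 15.5 h; fluorescence read after 30 min in the same wells.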

[18] = molecular target: Androgen receptor (Homo sapiens) (UniProt P10275); assay: qHTS assay to identify small molecule antagonists of the androgen receptor (AR) signaling pathway using the MDA cell line (AID 743042; further: nearly all actives have a fitted effect of over 55% in size)
Summary of the method: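 MDA-kb2 breast carcinoma cells carrying MMTV-luciferase (AR/GR responsive) were co-treated with compounds and the agonist R1881 for 16 h at 37C. Inhibition read as ONE-Glo luminescence; CellTiter-Fluor fluorescence measured in parallel for cytotoxicity.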

[19] = molecular target: Glucocorticoid receptor (Homo sapiens) (UniProt P04150); assay: qHTS assay to identify small molecule antagonists of the glucocorticoid receptor (GR) signaling pathway (AID 720692; active means well fitted inhibition curve with a large enough effect in the signal ratio in the repeat runs, not every such curve was filed as active; the % refers to the signal ratio)
Summary of the method: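 Dexamethasone (5 nM final) stimulated a stably integrated GRE-beta-lactamase reporter in HeLa cells during 18 h co-incubation with compounds; signal was quantified as fluorescence intensity of B/G FRET substrate after 2 h.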

[20] = qHTS assay for identifying genotoxic compounds that show differential cytotoxicity against isogenic chicken DT40 cell lines with known DNA damage response pathways - wild type cell line (AID 743012); further: nearly all actives have a fitted effect of over 60% in size
Summary of the method: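 Using parental DT40 (300 cells/well), compounds delivered in DMSO incubate 40 h at 37 C/5% CO2. CellTiter-Glo reagent then stands 30 min at room temperature, and luminescence gives cell viability.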

Row | Compound | outcome [1] | outcome [2] | outcome [3] | outcome [4] | outcome [5] | outcome [6] | outcome [7] | outcome [8] | Potency [9] | outcome [10] | Potency [11] | Potency [12] | outcome [13] | outcome [14] | outcome [15] | outcome [16] | outcome [17] | outcome [18] | outcome [19] | Potency [20]
1 | COC(C)(C)CC(C)=O | inactive | inactive | inactive | inactive | inactive | inactive | inactive | inactive | inactive | inactive | 54.5 µM (active) | 61.1 µM (active) | inactive | inactive | inactive | inactive | inactive | inactive |  | 
2 | CCCCCCC(O)CO (stereo not given) | inactive | inactive | inactive | inactive | inactive | inactive | inactive | inactive | inactive | inactive | inactive | inactive | inactive |  |  |  | inactive |  | inactive | 
3 | CC(=O)Nc1ccc(S(=O)(=O)Nc2cc(C)on2)cc1 | inactive | inactive | inactive | inactive | inactive | inactive | inactive | inactive | inactive | inactive | inactive | inactive |  |  |  |  | inactive |  | inactive | 
4 | CC(C)(O)CCCC1=CCC(C=O)CC1 (stereo not given) | inactive | inactive | inactive | inactive | inactive | inactive | inactive | inactive | inactive |  | 65.2 µM (active) |  | inactive |  |  |  | inactive |  | inactive | 
5 | CCc1ncc(C)[nH]1 | inactive | inactive | inactive | inactive | inactive | inactive | inactive | inactive | inactive |  | inactive | inactive |  | inactive | inactive | inactive | inactive | inactive | inactive | 
6 | O=P(O)(O)C(O)(Cc1cccnc1)P(=O)(O)O | inactive | inactive | inactive | inactive | inactive | inactive | inactive | inactive | inactive |  | inactive | inactive | inactive |  |  |  | inactive |  |  | inactive
7 | NC[C@H]1O[C@H](O[C@H]2[C@H](O)[C@@H](O[C@H]3O[C@H](CO)[C@@H](O)[C@H](N)[C@H]3O)[C@H](N)C[C@@H]2N)[C@H](N)[C@@H](O)[C@@H]1O | inactive | inactive | inactive | inactive | inactive | inactive | inactive | inactive | inactive |  | inactive | inactive |  |  |  |  | inactive |  | inactive | inactive
